Bioassay records deposited in PubChem BioAssay by University of Kansas High Throughput Screening Laboratory.
An excerpt weighted towards active compounds, which were near 3.5% of everything screened.
Pf apPOL inh – Pf-apPOL DNA polymerase inhibition. Recombinant Pf-apPOL, molecular beacon fluorescence, 1.5 h. inhibition, % at 10 µM. 210,000 compounds, 0.25% hits. AID 1794808
mHTT CaM bind – mHTT-calmodulin interaction abrogation; P42858; AlphaScreen His-mHTT/GST-CaM binding, luminescence; inhibition, % at 15 µM; 190,000 compounds, 3.6% hits;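 note: 0% = both proteins with DMSO and 100% = one protein alone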
* = called active by the depositor; . = no result given. Cut-off read from the data, not from the text of the source: active = inhibition above about 50%; inactive = the rest.

SMILES	Pf apPOL inh	mHTT CaM bind
c1ccc(-c2cnc(-c3cccc4ccccc34)o2)cc1	.	-27
Cc1cc(NC(=O)c2cc(Cl)ccc2Cl)ccc1NC(=O)c1ccco1	0	-3
COc1ccc(NC(=O)C(N)Cc2c[nH]c3ccccc23)cc1 (centres undefined)	-18	46
COc1cccc(CN2CCN(CC3CC=CCC3)CC2)c1OC (centres undefined)	2	4
Cc1ccc(NC(=O)Cn2nc(C(F)(F)F)c(Cl)c2C)cc1C	-2	3
N=c1c(C(=O)NCc2cccnc2)cc2c(=O)n3ccccc3nc2n1Cc1ccco1	-8	4
CCCC(=O)N(c1ccccc1)C1CC(C)Nc2ccccc21 (centres undefined)	1	54*
Cc1ccc(-c2nc(C(=O)N3CCN(C4CCCCC4)CC3)cs2)n1C	-3	70*
CCN1CCN(C2=NC(=O)/C(=C\c3ccc4c(c3)OCO4)S2)CC1	6	1
CC1(C)CC(=O)C2=C(C1)N=C1c3ccccc3C(=O)C1C2c1cccc(Cl)c1 (centres undefined)	-2	64*
Cc1cccc(NS(=O)(=O)c2ccc(C)c([N+](=O)[O-])c2)n1	3	-6
COc1ccc(C=C2Oc3c(ccc(O)c3CN3CCCCC3C)C2=O)cc1OC (centres undefined)	-23	14
COc1cc(OC)c2ccc(=O)oc2c1C(CCN1CCN(c2ccccc2)CC1)c1ccc(N(C)C)cc1 (centres undefined)	-2	84*
COc1ccccc1N1CCN(S(=O)(=O)CCNC(=O)C(C)(C)C)CC1	-4	-4
OCCNc1nc(Cl)nc(Nc2ccc(I)cc2)n1	-4	10
CC1C(=O)N(Cc2cn(CCC3OCCO3)nn2)CCS(=O)(=O)N1Cc1ccc(-c2ccccc2)cc1 (centres undefined)	7	74*
CCOc1ccc(CC(=O)N2CCC(Cc3nc4cccnc4n3C(C)C)C2)cc1 (centres undefined)	-1	14
CCCCN(C(=O)c1noc2c1CC(C)CC2)C1CCN(C(C)=O)CC1 (centres undefined)	-2	-2
O=C(CSc1nccn1-c1ccccc1)Nc1cc(C(F)(F)F)ccc1Cl	-8	13
COc1ccc(NC(=O)/C=C/c2ccc(Cl)cc2)cc1	-9	.
CCCNC(=O)c1cnn2c(C)c(Cc3ccc(F)cc3)c(C)nc12	-4	-1
O=C1C=CC(=O)C(C2=C3C(=O)N(CCc4c[nH]c5ccccc45)CC(=O)N3CCC2)=C1	-3	63*
Cc1ccnc(Nc2nc(-c3ccc4c(c3)OCO4)cs2)c1	-1	56*
O=[N+]([O-])c1ccccc1CN1CCN(C/C=C/c2ccccc2)CC1	-2	29
Cc1ccc(-c2nc(N3CCOCC3)c3ccccc3n2)cc1	-4	-4
SMILES	Pf apPOL inh	mHTT CaM bind
Cc1cc(F)ccc1NC(=O)c1csc(-c2ccc(C)n2C)n1	-8	-2
CCN(CC)Cc1c(O)ccc2c1OC(=Cc1ccc(Br)cc1)C2=O	-114	58*
Oc1ccccc1-c1nc2ccccc2[nH]1	1	65*
c1ccc2c(C3Nc4cccc5cccc(c45)N3)cccc2c1	.	77*
O=C(c1ccccc1)N1CCN(c2ccc(F)cc2[N+](=O)[O-])CC1	-6	10
COc1cccc(C2=CC(c3cc(OC)c(OC)c(OC)c3)n3ncnc3N2)c1 (centres undefined)	14	28
O=C(Nc1nnc2ccccn12)c1ccccc1Br	-3	100*
Cc1ccc(C(=O)ON=C2C=CC(=NOC(=O)c3ccccc3Br)C=C2)cc1	-1	4
CC(C)C(=O)N(C)CC(=O)N1N=C(c2cccs2)CC1c1ccccc1F (centres undefined)	-4	11
COc1ccc(OC)c(NC(=O)c2ccc(SC)s2)c1	-3	.
N#CC1=C(N)N(c2ccccc2)C2=C(C(=O)CCC2)C1c1ccsc1 (centres undefined)	-6	0
CCOc1cc(/C=C2/SC(=O)NC2=O)cc([N+](=O)[O-])c1O	-2	28
O=C(CN1CCOCC1)Nc1sc2c(c1C(=O)Nc1ccc(Cl)cc1)CCC2	0	0
O=C(c1cccc([N+](=O)[O-])c1)N1CCN(c2cccc(Cl)c2Cl)CC1	-1	74*
COc1ccc(-c2ccc(N3CCN(C(=O)C(C)Oc4cccc(F)c4)CC3)nn2)cc1 (centres undefined)	-14	2
NC1=C(Nc2ccccc2)C(=O)c2ccccc2C1=O	-6	93*
O=C(c1ccc2nc3ccc(Cl)cc3c(=O)n2c1)N1CCN(c2ccc([N+](=O)[O-])cc2)CC1	-2	14
O=C(C1CCN(Cc2cccc(OCc3ccccc3)c2)CC1)N1CCCC1	-11	20
COc1cccc(-c2nc(C3CCN(C(=O)c4ccc(C(F)(F)F)cc4)CC3)no2)c1	-2	86*
Cc1cccc(-n2nc(C)c3sc(N4CCC(NC(=O)C5CCCC5)CC4)nc32)c1	-3	1
Cc1ccc(/C=C2\N=C(c3cccc(Br)c3)OC2=O)o1	-4	4
COc1cc(NC(=O)c2cccc(F)c2)c(OC)cc1NC(C)=O	11	4
O=C(CN1C(=O)c2ccccc2S1(=O)=O)N1CCCCC1	-2	1
COc1ccccc1CNc1nc(-c2ccccc2F)nc2ccccc12	-3	-8
Cc1ccn2cc(C(=O)NCCC(C)C)nc2c1	-1	-8
SMILES	Pf apPOL inh	mHTT CaM bind
Cc1cc(O)c2c(c1)C(=O)c1cc(O)cc(O)c1C2=O	-68	.
Cn1cccc1C1CC(c2ccc(F)cc2)=NN1C(=O)CN1CCCCC1 (centres undefined)	-4	70*
Cc1ccccc1NC(=O)N1CC2CCCN2c2ccccc21 (centres undefined)	-2	61*
O=C(Nc1ccc(F)cc1)OCCN1CCCC12CCC(c1ccccc1)CC2 (centres undefined)	-3	-15
O=C(c1ccc(Cl)s1)N1CCC(CCOCc2cccc(F)c2)CC1	-7	-83
O=C(CN1CC(c2nc(-c3cccs3)no2)C1)Nc1nc2ccccc2s1	-4	12
Cc1c([N+](=O)[O-])c(C=CN(C)C)nn1C	-1	.
Cc1cc(N2CCC(C)CC2)nc2ccc(NC(=O)c3ccc(Cl)nc3)cc12	-2	6
COc1ccccc1C(Nc1cc(C)ccn1)c1ccc2cccnc2c1O (centres undefined)	-8	99*
CCOc1ccc(C2=C/C(=C\c3ccc(Br)o3)C(=O)O2)cc1	-5	98*
CCCn1cc2c3c(cccc31)CN(C(=O)Nc1cccc(OC)c1)CC2	-2	1
COc1cccc2c1NC(c1ccc(F)cc1)C1CC=CC21 (centres undefined)	-2	79*
Cc1ccc(-n2ncc3c(N4CCOCC4)ncnc32)c(C)c1	-3	56*
O=C(NCCCN1CCN(c2cccc(Cl)c2)CC1)C1CCN(c2ccncc2)CC1	7	95*
Cc1ccccc1N1CCN(C(=O)c2ccnc(N3CCCCC3)n2)CC1	-6	21
Cc1ccccc1OCC(=O)Nc1ccc2oc(-c3ccncc3)nc2c1	8	70*
O=C(NCC1CCN(c2cc(-c3cccnc3)[nH]n2)CC1)c1ccccc1	6	2
Cc1ccc(S(=O)(=O)N2CCC(=O)N(CCOCc3cccc(C(F)(F)F)c3)CC2)cc1	-1	7
O=C(CN1CCN(C(=O)c2ccco2)CC1)Nc1c2c(nc3c1CCC3)CCCC2	-3	2
COCCNC(=O)Cn1nc(-c2ccc(Cl)cc2)c2ccccc2c1=O	76*	1
Fc1ccc(CN2CCc3nc(N4CCOCC4)ncc3C2)cc1F	10	20
O=[N+]([O-])c1cc(CN2CCC(c3ccccc3)C2)c(O)c2ncccc12 (centres undefined)	-1	100*
CCOc1ccc(N=c2scc(-c3ccc(Cl)s3)n2CCCO)cc1	-2	35
COc1cc(NC(=O)C2CCN(c3nccc4sc(C)cc34)CC2)cc(OC)c1OC	-4	52*
Cc1cc(C)n(C(CC(=O)O)C(=O)O)n1 (centres undefined)	0	-3
